Rows were chosen to be rich in hits. Some 3.1% of all compounds tested hit in one or more screens of this group.
TRAIL sens C8: sensitizes caspase-8 expressing cells to TRAIL; 1% of 360,000 active; inhibition (viability loss, TRAIL sensitization), % at 10 µM; NB7+C8 cells + TRAIL, ATPlite viability luminescence;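 active = compounds causing at least 50% loss of cell viability in the single-dose screen, relative to plate controls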
PPC-1+TRAIL kill: compounds killing PPC-1 cancer cells with TRAIL present (potentiator screen, no TRAIL-free arm) | AID 1443 | cell killing (% activity), % at 4 µM or 5 µM | 0.41% of 220,000 active | PPC-1 cells + TRAIL, ATPLite viability luminescence;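 active = cell killing above 50% in the first pass at 4 µM, then a duplicate retest at 5 µM averaging 50% or more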;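 note: plate controls were cells with TRAIL plus DMSO for no effect and medium-only wells lacking cells for full effect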
KKLEB tox: counter-screen for CF NF-kB inhibitors: cytotoxicity; KKLEB CF airway cells viability, ATPlite luminescence, overnight; active compounds read low; cells stimulated with P. aeruginosa culture filtrate; activity change (cytotoxicity), % at 5 µM; 0.36% of 360,000 active; AID 602141;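 active = corrected activity change at or below -50% at 5 µM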
Peg3 promoter: reduces Peg3 promoter-driven luciferase expression in HeLa | HeLa PEG-Prom luciferase reporter, luminescence, overnight | 1.7% of 360,000 active | inhibition, % at 20 µM;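 active = inhibition of at least 50% at 20 µM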
HIF-2a block: inhibitors of HIF-2a | 786-0 RCC cells HIF-2a reporter, luciferase luminescence, overnight | inhibition, % at 18.8 µM | 0.72% of 360,000 active;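 active = inhibition of the luminescence signal of 40% or more relative to plate controls, in a single-dose primary screen at 18.75 µM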
CF NFkB block: inhibitors of cystic fibrosis induced NF-kB. inhibition, % at 5 µM. AID 588850. KKLEB NF-kB-GFP reporter, PAF-induced, GFP fluorescence overnight. 0.86% of 360,000 active;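 active = at least 50% inhibition at 5 µM, scaled per plate between neutral and stimulator controls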;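 note: PAF is a Pseudomonas aeruginosa culture filtrate used as stimulus; plate controls were PAF-stimulated DMSO wells for no effect and unstimulated DMSO wells for full effect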
An asterisk follows results filed as active; . = not tested or not shown.

SMILES | TRAIL sens C8 | PPC-1+TRAIL kill | KKLEB tox | Peg3 promoter | HIF-2a block | CF NFkB block
c1ccc(Nc2ccc(Nc3ccccc3)cc2)cc1 | 6.2 | . | 1.9 | -156.0 | -227.7 | 1.7
CCC1CN2CCc3cc(OC)c(OC)cc3C2CC1CC1NCCc2c1[nH]c1ccc(O)cc21 (stereo not given) | 41.8 | . | -26.7 | 98.8* | 57.5* | 89.3*
CC12CC[C@H]3[C@@H](CCC4(O)C[C@H](O)CCC34/C=N/NC(=O)c3ccccc3[N+](=O)[O-])C1(O)CCC2C1=CC(=O)OC1 (stereo not given in full) | 17.4 | . | 11.2 | 66.7* | 21.9 | 4.0
Cc1cc(C)cc(N2C(=O)NC(=O)/C(=C/c3cccn3-c3ccc(Cl)cc3)C2=O)c1 | 11.3 | 35.9 | 1.0 | 99.2* | 42.8* | 60.8*
CN(C)c1ccc(C2C3C=CC(C3)C2(C#N)C(=O)O)c(Br)c1 (stereo not given) | 1.8 | . | 5.7 | 6.5 | 18.1 | -18.5
COC(=O)[C@@H]1N=C(c2ccc(OC)cc2)O[C@]12C(=O)N(Cc1ccccc1)c1ccccc12 | -6.3 | . | . | . | -2.3 | .
O=C1NCN(c2ccccc2)C12CCN(C(CCc1ccccc1)c1nnnn1Cc1ccccc1)CC2 (stereo not given) | 4.5 | . | -39.1 | 58.6* | -44.6 | 23.0
CC(C)c1oc(=O)cc2c1[C@@H](O)[C@H]1OC(=O)[C@@]3(C)C[C@@H](O)[C@@H](O)[C@@]2(C)C13 (stereo not given in full) | 21.3 | 30.2 | 1.8 | 90.7* | 38.8 | 18.5
Cc1nc(C)c(C(=O)NN=Cc2ccc(N(CCCl)CCCl)cc2)s1 | -2.9 | . | 9.3 | 21.3 | 7.4 | -7.0
CCCNC(=O)Cn1cnc2sc(C(=O)N3CCC4(CC3)OCCO4)c(C)c2c1=O | -4.1 | . | 10.6 | -2.4 | 10.6 | -21.7
CCCN1CCc2cccc3c2[C@H]1Cc1ccc(O)c(O)c1-3 | 46.2* | . | -23.2 | 22.3 | 6.1 | -0.3
COc1ccc(CCn2c(O)c(C=Nc3ccc(F)cc3)c(=O)[nH]c2=O)cc1OC | 3.2 | 9.0 | 2.3 | 15.7 | 21.1 | -8.7
N#CC(C#N)=C(C#N)c1ccc(Nc2ccccc2)cc1 | 7.3 | . | -14.2 | 31.9 | 10.7 | 52.7*
NC(N)=N/N=C/c1ccc(N(c2ccccc2)c2ccccc2)cc1 | 68.8* | . | -0.3 | 104.7* | 94.7* | -5.3
CN1C(=O)CN=C(c2ccccc2)c2cc([N+](=O)[O-])ccc21 | . | 0.1 | . | . | . | .
CN1C(=O)C(C2c3ccccc3C(=O)N2Cc2ccc([N+](=O)[O-])cc2)C(=O)N(C)C1=O (stereo not given) | -14.4 | 21.0 | 5.3 | 1.2 | 6.9 | 3.8
O=C(Nc1c(F)cc(F)cc1F)c1cccn(Cc2ccccc2)c1=O | -4.6 | 11.7 | -0.6 | -9.8 | -28.5 | 7.3
CCN(CC)c1ccc(N=Cc2c(O)n(CCc3ccc(OC)c(OC)c3)c(=O)[nH]c2=O)cc1 | 31.4 | 14.5 | -6.2 | 68.6* | 5.7 | 3.4
Brc1ccc(-[n+]2c(-c3ccccc3)cc(-c3ccccc3)cc2-c2ccccc2)cc1 | 56.2* | . | -9.2 | 31.4 | 2.5 | 30.2
COCCn1c(O)c(/C=N/NC(=O)CSC(=S)N2CCCC2)c(=O)[nH]c1=S | -10.8 | . | 17.1 | 5.8 | 10.4 | -4.0
COc1cc([N+](=O)[O-])c2nc(C)ccc2c1[N+](=O)[O-] | 5.6 | . | -22.5 | 7.4 | -9.9 | 25.5
CC(N)Cc1cn(Cc2ccccc2)c2ccccc12 (stereo not given) | -9.2 | . | -12.6 | 16.0 | -2.6 | 16.2
Cc1ccccc1-[n+]1c(-c2ccccc2)cc(-c2ccccc2)cc1-c1ccccc1 | 67.5* | . | -6.5 | 37.5 | -6.6 | 37.0
COc1cc2c(c(OC)c1OC)-c1ccc(O)c(=O)cc1C(NC(C)=O)CC2 (stereo not given) | 16.3 | . | -17.7 | -34.1 | -7.9 | 53.8*
CC1([N+](=O)[O-])COP(=O)(NC2CC2)OC1 (stereo not given) | -12.2 | . | -7.2 | 10.3 | 12.3 | 0.6
c1ccc(N2[C@@H]3CC[C@H]2c2ccccc2C3)cc1 | -4.5 | . | 13.8 | 6.7 | 5.1 | -9.1
CC1(C)C[C@H]2C=C(C=O)[C@]3(C=O)C[C@]3(C)[C@H]2C1 | 41.5 | 32.5 | -37.4 | 105.4* | 23.2 | 77.4*
CN1C(=O)NC(=O)/C(=C\C=C\c2ccccc2[N+](=O)[O-])C1=O | . | 0.8 | . | . | . | .

Screening data (PubChem)
